Screens as filed in PubChem BioAssay.
Pol beta inh: qHTS Assay for Inhibitors of DNA Polymerase Beta. P06746. Pol beta primer extension/strand displacement, fluorescence kinetic. Potency, µM (doses to about 114 µM), hits mostly inhibitors. actives 1.3% (n = 340,000)
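Homogeneous kinetic assay of primer extension and strand displacement by 10 nM Pol beta, preincubated 15 min at room temperature with compound before 50 nM substrate (final) was added. Read at 0 and 10 min; four-parameter Hill fit.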
Pol kappa inh-1: qHTS for Inhibitors of Polymerase Kappa; DNA polymerase kappa (Homo sapiens), Q9UBT6; purified Pol kappa, fluorescent DNA synthesis assay, 10 min; Potency, µM (series often up to 107 µM), actives largely listed as inhibitors; actives 0.53% (n = 400,000); AID 588579, 2011
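Readout: fluorescence, taken kinetically at 0 and 10 min. Conditions: 10 nM Pol kappa, 15 min RT compound preincubation, 50 nM substrate final. Controls: enzyme-free buffer wells.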
POLI inh: qHTS for Inhibitors of Polymerase Iota; Pol iota fluorescent replication assay, 10 min; AID 588590, 2011; Potency, µM (titrated, usually from 115 µM), usual class: inhibitors; DNA polymerase iota (Homo sapiens), Q9UNA4; actives 1% (n = 390,000)
Target sequence (Q9UNA4 whole entry, looked up): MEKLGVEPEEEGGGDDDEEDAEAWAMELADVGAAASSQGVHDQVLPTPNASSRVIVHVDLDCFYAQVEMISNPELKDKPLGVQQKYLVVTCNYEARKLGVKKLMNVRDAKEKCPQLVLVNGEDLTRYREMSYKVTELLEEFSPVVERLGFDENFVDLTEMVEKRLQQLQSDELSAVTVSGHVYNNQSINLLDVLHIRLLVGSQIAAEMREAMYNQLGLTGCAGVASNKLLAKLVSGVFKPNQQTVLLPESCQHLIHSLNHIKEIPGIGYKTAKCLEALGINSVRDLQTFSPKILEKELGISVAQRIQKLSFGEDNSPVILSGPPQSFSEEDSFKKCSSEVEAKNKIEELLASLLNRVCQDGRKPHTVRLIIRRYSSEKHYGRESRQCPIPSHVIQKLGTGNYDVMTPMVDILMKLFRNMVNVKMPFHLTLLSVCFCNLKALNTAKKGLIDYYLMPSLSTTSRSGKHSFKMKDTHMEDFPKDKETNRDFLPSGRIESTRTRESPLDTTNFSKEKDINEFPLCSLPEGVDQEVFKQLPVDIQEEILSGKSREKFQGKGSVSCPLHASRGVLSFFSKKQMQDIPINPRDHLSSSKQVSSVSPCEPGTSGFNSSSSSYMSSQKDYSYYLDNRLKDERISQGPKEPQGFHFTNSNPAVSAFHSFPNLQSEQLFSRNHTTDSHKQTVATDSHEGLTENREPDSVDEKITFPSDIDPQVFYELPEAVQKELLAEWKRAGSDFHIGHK
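Fluorescent replication assay read twice, at 0 min and 10 min after adding 50 nM (final) substrate. Enzyme (10 nM) and compounds were first incubated 15 min at room temperature; enzyme-free buffer wells were negative controls.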
GLS inhibitor: qHTS for Inhibitors of Glutaminase (GLS); Potency, µM (series often up to 45.5 µM), most hits filed as inhibitors; actives 0.21% (n = 410,000); Glutaminase kidney isoform, mitochondrial (Homo sapiens), O94925; GLS enzymatic activity, qHTS titration; AID 624170, 2012
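Two-point fluorescence kinetic (t0, 30 min RT) for hKGA; glutamate detected via glutamate oxidase–HRP–Amplex Red. Substrate: 1 mM L-glutamine solution; buffer 45 mM KH2PO4, pH 8.2.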
Pol eta inh-1: qHTS for Inhibitors of Polymerase Eta. DNA polymerase eta (Homo sapiens), Q9Y253. recombinant Pol eta, fluorescent DNA replication assay. Potency, µM (top dose mostly 114 µM), actives largely listed as inhibitors. actives 1.2% (n = 390,000)
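Pol eta (10 nM) was preincubated with compounds for 15 min at room temperature, after which fluorescent replication substrate (50 nM final) was added to start the reaction. Fluorescence was read kinetically at 0 and 10 min.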
APE1 inh: qHTS Assay for Inhibitors of the Human Apurinic/apyrimidinic Endonuclease 1 (APE1); DNA repair nuclease/redox regulator APEX1 (Homo sapiens), P27695; recombinant APE1, TAMRA/BHQ-2 abasic DNA cleavage fluorescence; actives 0.35% (n = 350,000); AID 2517, 2012; Potency, µM (doses to about 65.8 µM), usual class: inhibitors; also: nearly all actives have a fitted effect of over 55% in size
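Compound pre-exposure to 0.75 nM APE1, 15 min at ambient temperature. Reaction initiated with 50 nM TAMRA/BHQ-2 THF substrate, read immediately in kinetic mode, 525 nm excitation, 598 nm emission.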
Pol kappa inh-2: qHTS for Inhibitors of Polymerase Kappa: Confirmatory Assay for Cherry-picked Compounds; AID 720501, 2013; Potency, µM, hits mostly inhibitors; actives 76% (n = 920); purified Pol-kappa, fluorescent strand-displacement substrate; shares compounds with Pol eta inh-1
Pol eta inh-2: qHTS for Inhibitors of Polymerase Eta: Confirmatory Assay for Cherry-picked Compounds; shares compounds with Pol eta inh-1; Pol eta primer extension, TAMRA/BHQ fluorescence, 10 min; Potency, µM, actives largely listed as inhibitors; actives 64% (n = 2,600); AID 720502, 2013
A number is an active result; . = inactive; ? = inconclusive; / = not tested or not shown; [ ] = another dose, or the depositor's remark. In the library only some 2.4% were active in any assay of this set; here they are far more common. Calls follow the shape of the dose curve; as a rule, active = well fitted curve in the direction sought with a large enough effect; inconclusive = small, poorly fitted or top-dose-only effect, or another doubt; inactive = no such curve, though single readings can be large; an effect the other way counts as inactive or inconclusive.

SMILES	Pol beta inh	Pol kappa inh-1	POLI inh	GLS inhibitor	Pol eta inh-1	APE1 inh	Pol eta inh-2	others
CC1Cc2ccccc2N1S(=O)(=O)c1nnc(NC(=O)c2ccccc2Br)s1 (stereo unspecified)	.	.	.	.	?	/	?
NC(CSC1(c2ccc(Cl)cc2)c2ccccc2-c2ccccc21)C(=O)O (stereo unspecified)	/	.	?	.	?	/	?
CC(C)(C)OC(=O)NCCCC1=CC2=CC(=O)C(C)(OC(=O)c3cccs3)C(=O)C2=CO1 (stereo unspecified)	/	/	/	/	/	.	/
Cc1nnc(SCC2=C(C(=O)O)N3C(=O)C(NC(=O)COc4ccc(F)cc4)C3SC2)s1 (stereo unspecified)	/	50µM	20µM	.	4µM	.	30	Pol kappa inh-2=9.5
O=C(Nc1ccccc1-c1ccccc1)c1ccccc1	.	.	.	.	.	.	/
CC(CNC(=O)CN1C(=O)NC2(CCCCC2C)C1=O)c1ccccc1 (stereo unspecified)	/	.	.	.	.	.	/
C=CCN1C=C2C(=O)C(C)(OC(=O)CCC(=O)OC)C(=O)C=C2C=C1C1CC1 (stereo unspecified)	.	.	.	.	.	.[12.4 µM]	/
CN(CC(=O)Nc1ccc(F)cc1)C(=O)c1cc(-c2ccco2)nc2ccccc12	/	?	15.8µM	.	39.8µM	.	?
O=C(Nc1nnc(S(=O)(=O)N2CCCc3ccccc32)s1)c1ccccc1Cl	.	.	.	.	56µM	/	/	Pol kappa inh-2=?
COc1cc(Cl)c(C)cc1NC(=O)CSc1sc2c(O)cc(=O)[nH]c2c1C#N	?	.	?	.	28.2µM	.[12.4 µM]	60.1	Pol kappa inh-2=18.9
Cc1c(N=C2C=C(Br)C(=O)C(Br)=C2)c(=O)n(-c2ccccc2)n1C	40µM	79µM	4µM	?	?	8.9µM	60
COc1ccc(OCC(=O)Nc2cc(NC(=O)COc3ccc(OC)cc3)cc(C(=O)O)c2)cc1	.	.	?	.	.	.	/
Nc1nc(N2CCN(C(=O)c3ccco3)CC2)nc2ccccc12	.	.	.	.	.	.	/
NS(=O)(=O)c1ccc(-c2ccc(/C=N/Nc3ccc(C(=O)O)cc3)o2)cc1	.	?	50µM	.	28µM	?	?
O=C1NC(=Nc2ccccc2Cl)S/C1=C\c1cc([N+](=O)[O-])ccc1O	?	?	35.5µM	?	79.4µM	.	/	Pol kappa inh-2=?
CCn1cc(C(=O)O)c(=O)c2cc(F)c(N3CCN(C(=S)Nc4ccc(OC)cc4)CC3)cc21	.	.	.	.	.	.	/
COc1ccc2c(c1)C(=O)C(=O)N2	.	.	.	.	?	.	/
S=c1[nH]nc(-c2n[nH]c3c2CCC3)n1/N=C/C=C/c1ccco1	40µM	79µM	?	?	25µM	?	30
O=Cc1cccn1-c1cccc([N+](=O)[O-])c1	?	.	.	.	.	.	/
NC(CSC1(c2ccc(F)cc2)c2ccccc2-c2ccccc21)C(=O)O (stereo unspecified)	/	/	/	.	?	/	/
COCCN(C(=O)COC(=O)Cc1coc2cc3c(cc12)CCC3)c1c(N)n(Cc2ccccc2)c(=O)[nH]c1=O	/	?	28µM	.	20µM	9.5µM	76
C=CCN=C(C)C1=C(O)C(C)OC1=O (stereo unspecified)	.	.	.	.	.	.	/
O=c1c2ccccc2nc2sc(Nc3ccc4c(c3)CCC4)nn12	/	/	/	/	/	/	/	Pol kappa inh-2=38
CC1CCC/C(=N\NC(=O)Nc2ccccc2)C1 (stereo unspecified)	.	.	.	.	.	.	/
COc1cc2c(cc1OC)[C@@H]1O[C@](c3ccsc3)(C2)Oc2cc(C)n(-c3ccccc3)c(=O)c21	.[22.9 µM]	/	/	/	/	.[12.4 µM]	/
SMILES	Pol beta inh	Pol kappa inh-1	POLI inh	GLS inhibitor	Pol eta inh-1	APE1 inh	Pol eta inh-2	others
O=C1C2C3C=CC(CC3)C2C(=O)N1/N=C/c1ccc(O)c(O)c1 (stereo unspecified)	?	?	?	.	4µM	.	?
Cc1ccc(S(=O)(=O)N2[C@@H](c3ccc(C(C)(C)C)cc3)C(C(=O)O)=CC[C@H]2c2ccc(C(C)C)cc2)cc1	/	?	?	.	39.8µM	.	53.6	Pol kappa inh-2=75.2
Cc1nnc(SCC2=C(C(=O)O)N3C(=O)C(NC(=O)COc4ccccc4)C3SC2)s1 (stereo unspecified)	/	79µM	?	.	10µM	.	38	Pol kappa inh-2=?
COCCCN(C(=O)c1cc(-c2ccco2)nc2ccccc12)c1c(N)n(Cc2ccccc2)c(=O)[nH]c1=O	/	?	40µM	?	25µM	.	?
Cc1nc([N+](=O)[O-])c(Sc2nc3ccc([N+](=O)[O-])cc3[nH]2)n1Cc1ccccc1	.	.	.	.	.	.	/
CCN(CCCCN1C(=O)c2ccccc2C1=O)c1ccc2c(c1)C(=O)N(C)C2=O	.	?	16µM	.	50µM	?	?
O=C(COC(=O)/C=C/c1ccco1)Nc1ccc(F)cc1Cl	22.4µM	?	?	.	?	?	?
CC1(C)S[C@@H]2[C@H](NC(=O)[C@H](NC(=O)N3CCN(S(C)(=O)=O)C3=O)c3ccccc3)C(=O)N2[C@H]1C(=O)O	/	.[19.4 µM]	/	.	/	/	/
CCCCNC(=O)c1cccc(C(=O)NCCCC)c1	.	.	.	.	.	.	/
CCc1cc2c(NC(Cc3ccccc3)C(=O)O)nc(C)nc2s1 (stereo unspecified)	.	.	?	.	.	.	/
CC(=O)c1cccc(NC(=O)COc2nsnc2N2CCOCC2)c1	.	.	.	.	.	.	/
COC(=O)C/C=N/N=C1/NC(=O)/C(=C/C(=O)O)S1	39.8µM	44.7µM	14.1µM	.	39.8µM	.	47.8
